Among the data in PubChem BioAssay (NCI) are growth values, retold here.

This is part of a sample that, as a whole, favours compounds with a hit. Of some 83,000 tested, about 20% had one in any assay.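 Plates (96-well) were seeded with cells, treated with compound at one concentration, and incubated for 48 hours before percent growth was determined.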 Calls of active or inactive are those of the source.

This test concerns RPMI-8226 leukemia. Briefly: NCI-60 one-dose screen, 48 h (100 = growth as untreated, 0 = no growth, -100 = all killed). Conditions: 10 µM. How it is done:
Growth inhibition of the RPMI-8226 human tumor cell line is measured as a screen for anti-cancer activity. Cells are grown in 96 well plates and exposed to the test compound for 48 hours. Compounds are tested at a single concentration, which is 10^-5 M for most compounds. The reported endpoint is percent growth (GI% or GIPRCNT), where numbers from 0 - 100% represent growth inhibition, and numbers from -100% - 0 represent cell death. For example, a value of 40 represents 60% growth inhibition. A value of 0 means no net growth occurred over the course of the experiment. A value of -40 indicates 40% of cells at the beginning of the experiment died by the end of the experiment. A value of -100 means all cells are dead at the end of the experiment.
NCI-60 Human Tumor Cell Lines Screen was performed using the standard one-dose NCI protocol, which is described in more detail at https://dtp.cancer.gov/discovery_development/nci-60/default.htm.
Compounds with GIPRCNT values below 10 were considered active. Activity score was based on GIPRCNT using the following formula: […]
Score is 0 for GIPRCNT values of 100 or above, 50 for GIPRCNT values of 0, and 100 for GIPRCNT values of -100.
Take `C[C@H]1[C@H](OC(=O)CCC(=O)N(CCCc2cn(-c3ccc(CN4CCOCC4)cc3)nn2)CCNc2ccnc3cc(Cl)ccc23)O[C@@H]2OC3(C)CC[C@H]4[C@H](C)CC[C@@H]1[C@@]24OO3`: the growth is 3.71% (active).

With `CCOC(=O)C1=C(Nc2ccccc2)C(=O)OC12C(=O)Nc1ccccc12` (stereo not given), the growth was 104% (inactive).

With `O=C(/C=C/c1ccc(F)cc1)c1nc2ccccc2n1Cc1ccc(F)cc1`, the growth was -27.1% (active).

Turning to `C#CC[Se]C(=O)c1ccc(C(=O)[Se]CC#C)s1`, the growth is 86% (inactive).

Turning to `COCCOCCOCCOc1ccc(-n2cc(CCCN(CCNc3ccnc4cc(Cl)ccc34)C(=O)CCC(=O)O[C@@H]3O[C@@H]4OC5(C)CC[C@H]6[C@H](C)CC[C@@H]([C@H]3C)[C@@]46OO5)nn2)cc1`, the growth was 26.3% (inactive).

`CC12CCC3(CCC(=O)NCCCNc4ccnc5cc(Cl)ccc45)[C@@](C)(OO[C@]3(C)O1)O2`: the growth is 22.2% (inactive).

Consider `CC[C@]12C=CCN3CC[C@@]4(c5ccc(OC)cc5N(C)[C@H]4[C@@](O)(C(=O)OC)[C@@H]1OC(=O)CCC[P+](c1ccc(C)cc1)(c1ccc(C)cc1)c1ccc(C)cc1)[C@@H]32`, for which the growth was -56.3% (active).

For the compound `CC12OOC(C)(OO1)C2CCC(=O)OCCNc1ccnc2cc(Cl)ccc12` (stereo not given), the growth is 8.42% (active).

For the compound `COc1cc(OC)c(/C=C/C(=O)c2nc3ccccc3n2Cc2ccc(F)cc2)c(OC)c1`, the growth was 78.4% (inactive).

With `O=C(/C=C/c1ccc(Cl)cc1)c1nc2ccccc2n1Cc1ccc(Br)cc1`, the growth was -13.4% (active).

On to `C#CCCCN(CCNc1ccnc2cc(Cl)ccc12)C(=O)CCC(=O)O[C@@H]1O[C@@H]2OC3(C)CC[C@H]4[C@H](C)CC[C@@H]([C@H]1C)[C@@]24OO3`, for which the growth is 24.9% (inactive).

Regarding `CC(=O)Oc1ccccc1C(=O)[Se]C(=NC(C)C)NC(C)C`, the growth was -20% (active).

Take `CC(=C\C(=O)Oc1ccc2c3c1OC1C(O)CCC4(O)C(C2)N(CC2CCC2)CCC314)/C=C1\CCCc2ccccc21` (stereo not given): the growth was 30.1% (inactive).

With `O=C(/C=C/c1ccco1)c1nc2ccccc2n1Cc1ccc(F)cc1`, the growth is 25.2% (inactive).

Regarding `CC(=O)Oc1ccccc1C(=O)NC([Se])=NC1CCCCC1`, the growth is 27.9% (inactive).

Regarding `C[C@H]1[C@H](OC(=O)CCC(=O)N(CCCc2cn(-c3ccc([N+](=O)[O-])cc3)nn2)CCNc2ccnc3cc(Cl)ccc23)O[C@@H]2OC3(C)CC[C@H]4[C@H](C)CC[C@@H]1[C@@]24OO3`, the growth is 28.7% (inactive).

On to `O=C(/C=C/c1ccccc1Cl)c1nc2ccccc2n1Cc1ccc(F)cc1`, for which the growth was -29.7% (active).

With `C=CC[Se]C(=O)c1cncc(C(=O)[Se]CC=C)c1`, the growth is -42.2% (active).

Consider `CC1=C(CCC=NNC(N)=O)C2=C(C)C3(CC3)[C@@](C)(O)C(=O)C2=C1`, for which the growth was 1.7% (active).

For the compound `CC(C)N=C([Se])NC(=O)c1cccs1`, the growth was -4.48% (active).

Regarding `CC[C@]12C=CCN3CC[C@@]4(c5ccc(OC)cc5N(C)[C@H]4[C@@](O)(C(=O)OC)[C@@H]1OC(=O)CCCC[P+](c1ccc(C)cc1)(c1ccc(C)cc1)c1ccc(C)cc1)[C@@H]32`, the growth is -46% (active).

`C[C@H]1[C@H](OC(=O)CCC(=O)Nc2cnccn2)O[C@@H]2OC3(C)CC[C@H]4[C@H](C)CC[C@@H]1[C@@]24OO3`: the growth was 21.5% (inactive).

Take `O=C([Se]C1C=CCCC1)c1ccc(C(=O)[Se]C2C=CCCC2)s1` (stereo not given): the growth was -43.1% (active).

As for `O=C(/C=C/c1cccc(Br)c1)c1nc2ccccc2n1Cc1ccc(Br)cc1`, the growth is -34.8% (active).

Consider `C[C@H]1[C@@H](CC(=O)N[C@@H](Cc2coc3ccccc23)B(O)O)O[C@@H]2OC3(C)CC[C@H]4[C@H](C)CC[C@@H]1[C@@]24OO3`, for which the growth was -7.66% (active).

As for `COc1cc2cc(C(=O)N3C[C@@H](CCl)c4c3cc(OC(=O)N3CCN(C(=O)CCC(=O)N5CCN(C)CC5)[C@@H]5CSSC[C@@H]53)c3ccccc43)[nH]c2c(OC)c1OC`, the growth is 6.09% (active).

Consider `COC(=O)C[C@](O)(CCC(C)C)C(=O)O[C@H]1C(OC)=C[C@@]23CCCN2CCc2cc4c(cc2[C@@H]13)OCO4`, for which the growth is -19.5% (active).

For `C#CC[Se]C(=O)c1ccc2n[se]nc2c1`, the growth is 21.3% (inactive).

For the compound `COc1cc2cc(C(=O)N3C[C@@H](CCl)c4c3cc(OC(=O)N3CCN(C)[C@@H]5CSSC[C@H]53)c3ccccc43)[nH]c2c(OC)c1OC`, the growth is -33.9% (active).

Consider `CC[C@]12C=CCN3CC[C@@]4(c5ccc(OC)cc5N(C)[C@H]4[C@@](O)(C(=O)OC)[C@@H]1OC(=O)CCCC[P+](C1CCCCC1)(C1CCCCC1)C1CCCCC1)[C@@H]32`, for which the growth was -45% (active).

In the case of `O=C(/C=C/c1ccc(Cl)cc1Cl)c1nc2ccccc2n1Cc1ccc(Br)cc1`, the growth is 2.18% (active).

`O=C(NCCCCC(c1ccc(F)cc1)c1ccc(F)cc1)Nc1ccc([N+](=O)[O-])c(C(F)(F)F)c1`: the growth was -39.3% (active).

Take `O=C(/C=C/c1ccc(Cl)cc1Cl)c1nc2ccccc2n1Cc1ccc(F)cc1`: the growth was -31.1% (active).

Regarding `CC[C@]12C=CCN3CC[C@@]4(c5ccc(OC)cc5N(C)[C@H]4[C@@](O)(C(=O)OC)[C@@H]1OC(=O)CCC[P+](C1CCCCC1)(C1CCCCC1)C1CCCCC1)[C@@H]32`, the growth is -43.4% (active).

On to `O=C(/C=C/c1ccc(F)cc1)c1nc2ccccc2n1Cc1ccc(Br)cc1`, for which the growth is -34.7% (active).

`C[C@H]1[C@@H](Oc2ccc(-c3cn(-c4ccnc5cc(Cl)ccc45)nn3)cc2)O[C@@H]2OC3(C)CC[C@H]4[C@H](C)CC[C@@H]1[C@@]24OO3`: the growth is 23% (inactive).

Take `C=CC[Se]C(=O)c1ccc(C(=O)[Se]CC=C)s1`: the growth is -26.8% (active).

Turning to `COC(=O)CCn1c(-c2ccc(-n3cc(-c4ccc(O[C@H]5O[C@@H]6OC7(C)CC[C@H]8[C@H](C)CC[C@@H]([C@H]5C)[C@@]68OO7)cc4)nn3)cc2)nc2ccccc21`, the growth was 20.3% (inactive).

`CC[C@]12C=CCN3CC[C@@]4(c5ccc(OC)cc5N(C)[C@H]4[C@@](O)(C(=O)OC)[C@@H]1OC(=O)CCCC[P+](c1ccc(OC)cc1)(c1ccc(OC)cc1)c1ccc(OC)cc1)[C@@H]32`: the growth is -68.8% (active).

Regarding `CC12OOC(C)(OO1)C2CCC(=O)NCCCNc1ccnc2cc(Cl)ccc12` (stereo not given), the growth is 39% (inactive).
